“And” between values parts separate entries of the source, which are not always exact repeats. Equal entries are not always repeated. The panel holds about 83,000 compounds, 20% with a hit somewhere; the sample as a whole holds those more often.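 Single-dose data. Exposure time 48 hours. Values below 10 considered active.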 Where a structure was tested more than once in an assay, its records may differ in their call. The source made the active and inactive calls.
Test system: MDA-MB-468 breast
Assay: NCI-60 one-dose screen, 48 h (100 = growth as untreated, 0 = no growth, -100 = all killed)
Settings: 10 µM unless noted

Row | SMILES | growth
1 | COc1ccc(NC(=O)CSc2nc(C)c(C(C)=O)n2-c2ccc([N+](=O)[O-])cc2)cc1 | 91.4% (inactive)
2 | CCCCCCCCCCCCCCCCNCCC[C@@H](C)[C@H]1CC[C@H]2[C@@H]3[C@H](OCCCN)C[C@@H]4C[C@H](OCCCN)CC[C@]4(C)[C@H]3C[C@H](OCCCN)[C@]12C | -55.2% (active)
3 | Cc1ccc(CNc2c3ccccc3nc3cc(NC(=O)CCN4CCCC4)ccc23)cc1 | -29.3% (active)
4 | O=C(Nc1ccc2c(c1)OCO2)C(=O)c1c[nH]c2cc(F)ccc12 | 74.5% (inactive)
5 | Cc1ccc(S(=O)(=O)OC[C@@]2(C)CC[C@]3(C)CC[C@]4(C)C(=CC[C@@H]5[C@@]6(C)CCCNC(C)(C)[C@@H]6CC[C@]54C)[C@@H]3C2)cc1 | -85.5% (active)
6 | COC1C(OC(N)=O)C(O)C(Oc2ccc3c(O)c(NC(=O)c4ccc(O)c(CC=C(C)C)c4)c(=O)oc3c2C)OC1(C)C (stereo not given) | 89% (inactive)
7 | CN=S(=O)(OCCCCCOS(=O)(=NC)c1ccc(C)cc1)c1ccc(C)cc1 (stereo not given) | 83.3% (inactive)
8 | COc1cc2c(cc1OC)C(Sc1ccc(SC)cc1)c1c(nc(N)c(C#N)c1N)O2 (stereo not given) | -47.1% (active)
9 | Cc1ccc2c3c(cccc13)-c1ccccc1C2=O | 97% (inactive)
10 | O=C(NO)c1ccc(CNc2cccc3nc(C4CC4)n(-c4ccccc4)c(=O)c23)cc1 | 22.3% (inactive)
11 | C[C@@H]1NC(=O)[C@H](Cc2ccccc2)N(Cc2cccnc2)C1=O | 108% (inactive)
12 | Cc1cc(NC(=O)C2c3ccccc3C(=O)N(CC(C)C)C2c2cccs2)no1 (stereo not given) | -56.6% (active)
13 | CC(=O)OC(OC(C)=O)C1CCCO1 (stereo not given) | 99.5% (inactive)
14 | CC(C)(C)n1cc(-c2ccnc(NCCNS(=O)(=O)c3cccc(F)c3)c2)c(-c2ccccc2)n1 | 62.8% (inactive)
15 | Cc1ccc(/C=C/C(=O)c2ccc(N)cc2)c(C)c1 | 88.7% (inactive)
16 | COc1cccc(Cn2cc3c(c2)-c2oncc2CC3)c1 | 1.66% (active)
17 | COc1cc(C2CC(c3ccc(Nc4ccnc5cc(Cl)ccc45)cc3)=NN2c2ccccc2)cc(OC)c1OC (stereo not given) | 44.6% (inactive)
18 | Nc1c(Br)cc2c(c1Br)Cc1cc(Cl)ccc1-2 | -5.33% (active)
19 | C[C@]1(O)CC(=O)[C@]2(O)C3=C(C=C[C@]2(O)C1)C(=O)c1c(O)cccc1C3=O | -57.5% (active)
20 | O=C(Nc1nc2ccc(OC(F)(F)F)cc2s1)c1ccc(F)cc1 | 21.1% (inactive)

Row | SMILES | growth
21 | NC(=S)N/N=C1\c2ccccc2-c2c(F)c(F)c(F)c(F)c21 | 25.8% (inactive)
22 | CCn1c(CSc2nc3ccccc3c(=O)n2CCc2ccccc2)n[nH]c1=S | 85.6% (inactive)
23 | CO/N=C/C=C\C(=O)N/C=C/C[C@H]1/C=C/[C@H](O)/C=C\C=C\c2cccc(O)c2C(=O)O1 | 59.1% (inactive) and 46.3% (inactive)
24 | Cc1cc(S(=O)(=O)/N=C(\N)n2nc(C)c(C)c2C)c(SCc2ccccc2)cc1Cl | 66% (inactive)
25 | c1ccc(-c2c(-c3ccccc3)[n+](Cc3ccc4ccccc4c3)c(-c3cccc4ccccc34)n2Cc2ccc3ccccc3c2)cc1 | -62.3% (active)
26 | Cc1ccc(Cc2ccc(C)cc2)cc1 | 96.8% (inactive)
27 | Cc1c(-c2ccc(C3CCCCC3)cc2)nc2ccc(F)cc2c1C(=O)O | 74.4% (inactive)
28 | O=C1C[C@@H]2/C(=C(O)\C=C\c3ccccc3)C(=O)C=C[C@@H]2O1 | -76.9% (active)
29 | COc1ccc(S(=O)(=O)N2CCN(c3cc4c(cc3F)c(=O)c(C(=O)O)cn4C3CC3)CC2)c(OC)c1 | 86.4% (inactive)
30 | Nc1nc(Nc2cccc(F)c2)nc2ccccc12 | 8.81% (active)
31 | c1ccc(Nc2ccccn2)nc1 | 93.3% (inactive)
32 | CCOc1nc(-c2ccco2)n2nc(-c3ccco3)cc2n1 | -5.05% (active)
33 | COc1ccc(/C=N/NC(=O)c2cn(C3CC3)c3c(OC)c(N4CC5CCCNC5C4)c(F)cc3c2=O)cc1 (stereo not given) | 89.4% (inactive)
34 | CCCCCCCCCCCCCCCCNC(=O)Nc1ccc(C)c(NC(=O)NCCCCCCCCCCCCCCCC)c1 | 101% (inactive)
35 | O=C(Nc1cccc(F)c1)c1cc(=O)[nH]c2cc(Br)ccc12 | 55.3% (inactive)
36 | O=C1C=CC(n2cc(F)c(=O)[nH]c2=O)O1 (stereo not given) | 85.3% (inactive)
37 | COc1ccc(-c2nn(-c3cccc(Cl)c3)cc2-c2cc(-c3ccccc3)[nH]c(=O)c2C#N)cc1 | 16.4% (inactive)
38 | O=S(=O)(NCCNc1nccc(-n2cnc3ccccc32)n1)c1ccc(Cl)cc1 | 101% (inactive)
39 | OC1CCC(Oc2cccc3cnc(Nc4ccc5nc[nH]c5c4)nc23)CC1 (stereo not given) | -42.4% (active) and 69.7% (inactive)
40 | Cc1nc2ncccc2nc1Nc1ccc(S(=O)(=O)Nc2ccccn2)cc1 | 109% (inactive)
